The record followed here is PubChem BioAssay (Tox21).

Experiment [1] can be described thus: qHTS assay to identify small molecule antagonists of the sonic hedgehog signaling (Shh) pathway (AID 1259369; calls by dose curve; further: nearly all actives have a fitted effect of over 45% in size; further: potency means the concentration at half of the fitted maximal effect). The essentials:
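Screening used 3T3Gli1-Luc cells at 2,000 per well, compounds delivered in DMSO, and conditioned medium as agonist stimulus; plates incubated 24hr at 37 C and 5% CO2 before a 30min luciferase step.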

The target in experiment [2] is Estrogen receptor beta (Homo sapiens) (UniProt Q92731). The experiment can be described thus: qHTS assay to identify small molecule agonists of the estrogen receptor beta (ER-beta) signaling pathway (AID 1259377; active means well fitted activation curve with a large enough effect in the signal ratio in the repeat runs, not every such curve was filed as active; the % refers to the signal ratio). The method in brief:
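Ratiometric beta-lactamase FRET read-out came after 2 h substrate loading at room temperature. It followed 16 h compound treatment at 37C of GripTite HEK293T cells carrying a UAS-bla reporter, plated in 2% charcoal-stripped FBS medium.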

The target is the same in experiment [3]. Nature of the experiment: qHTS assay to identify small molecule antagonists of the estrogen receptor beta (ER-beta) signaling pathway (AID 1259378; active means well fitted inhibition curve with a large enough effect in the signal ratio in the repeat runs, not every such curve was filed as active; the % refers to the signal ratio; further: potency means the concentration at half of the fitted maximal effect). The essentials: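 ER-beta-UAS-bla HEK293T cells in 2% charcoal-stripped FBS medium treated with compound plus 1nM final 17-beta-estradiol for 16 hr at 37C. Beta-lactamase reporter read by FRET substrate fluorescence after 2 hours at room temperature.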

The nature of experiment [4]: qHTS assay to identify small molecule agonists of the androgen receptor (AR) signaling pathway in the presence of an antagonist - cell viability counter screen (AID 1259379). Further: nearly all actives have a fitted effect of over 25% in size. Further: potency means the concentration at half of the fitted maximal effect. The essentials:
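In MDA-kb2 cells (human breast carcinoma, MMTV-luciferase), compounds at 15 concentrations plus 3.0uM nilutamide; 16 hr, 37C, 0% CO2; CellTiter-Fluor fluorescence read for viability.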

A short description of experiment [5]: qHTS assay to identify small molecule antagonists of the estrogen receptor beta (ER-beta) signaling pathway - cell viability counter screen (AID 1259382). Further: series mostly up to about 92 µM; nearly all actives have a fitted effect of over 55% in size. The essentials: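 Tox21 10K library tested in qHTS format on ER-beta-bla HEK293T cells stimulated with 1nM E2; 16 hr treatment at 37C. Same-well CellTiter-Glo luminescence served as the cell viability measure.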

The target in experiment [6] is Estrogen receptor (Homo sapiens) (UniProt P03372). The experiment can be described thus: qHTS assay to identify small molecule agonists of the estrogen receptor alpha (ER-alpha) signaling pathway in the presence of an antagonist (AID 1259383; calls by dose curve; further: top concentration of the series differs between compounds; nearly all actives have a fitted effect of over 15% in size). The essentials: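 In VM7Luc4E2 cells, 4,000 per well, compounds at 15 concentrations were co-incubated 22hr at 37C with 10.0nM final ICI-182,780. Luminescence from the stably transfected 4×ERE-luciferase reporter was recorded 30min after ONE-Glo addition.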
Estrogen receptor (Homo sapiens), sequence (P03372 whole entry, looked up): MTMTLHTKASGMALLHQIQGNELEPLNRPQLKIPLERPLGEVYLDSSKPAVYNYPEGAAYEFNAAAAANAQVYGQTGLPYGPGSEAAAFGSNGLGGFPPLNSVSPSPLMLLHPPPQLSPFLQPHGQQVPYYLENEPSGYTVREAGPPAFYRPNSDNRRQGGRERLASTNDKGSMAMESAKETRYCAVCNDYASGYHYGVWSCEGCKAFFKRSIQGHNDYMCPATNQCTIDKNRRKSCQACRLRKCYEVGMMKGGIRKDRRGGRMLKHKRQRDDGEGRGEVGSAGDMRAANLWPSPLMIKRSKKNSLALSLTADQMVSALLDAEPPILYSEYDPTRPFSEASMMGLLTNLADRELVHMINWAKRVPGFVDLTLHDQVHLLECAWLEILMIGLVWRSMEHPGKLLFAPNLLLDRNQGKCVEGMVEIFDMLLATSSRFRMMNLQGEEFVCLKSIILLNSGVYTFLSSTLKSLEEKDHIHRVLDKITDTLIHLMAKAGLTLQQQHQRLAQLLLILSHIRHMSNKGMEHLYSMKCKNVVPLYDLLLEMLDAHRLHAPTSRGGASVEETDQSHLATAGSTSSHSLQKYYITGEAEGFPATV

Experiment [7] is described as follows: qHTS assay to identify small molecule agonists or antagonists of the thyroid stimulating hormone receptor (TSHR) signaling pathway - wild type cell line counter screen (AID 1259384; calls by dose curve). The essentials: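 Wild-type Hek293 cells, 800/well, 18 h at 37C, then compound with Ro20-1724 for 30 min RT. cAMP by HTRF (cAMP-d2/anti-cAMP cryptate), 1 h RT, fluorescence read. 15 concentrations, triplicates.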

For experiment [8], the target named is Thyrotropin receptor (Homo sapiens) (UniProt P16473). Nature of the experiment: qHTS assay to identify small molecule antagonists of the thyroid stimulating hormone receptor (TSHR) signaling pathway (AID 1259385; calls by dose curve; further: nearly all actives have a fitted effect of over 20% in size). The method in brief:
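TSHR-HEK293 cells (800/well) plated 18 h, then compounds with Ro20-1724 and TSH at 1.5 ng/mL final, 30 min at room temperature. cAMP quantified by HTRF (cAMP-d2/anti-cAMP-cryptate, 1 h); 15 concentrations in triplicate.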

The nature of experiment [9]: qHTS assay to identify small molecule agonists of the estrogen receptor alpha (ER-alpha) signaling pathway in the presence of an antagonist - cell viability counter screen (AID 1259386).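 Further: series mostly up to about 92 µM; cells exposed to compounds for 22 h at 37 °C before the viability read; nearly all actives have a fitted effect of over 30% in size.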 The method in brief:
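Fluorescent CellTiter-Fluor viability signal from VM7Luc4E2 cells, with the reagent added during the final hour of a 22hr compound exposure at 37C in the presence of 10.0nM ICI-182,780.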

Experiment [10] addresses Progesterone receptor (Homo sapiens) (UniProt P06401). Nature of the experiment: qHTS assay to identify small molecule agonists of the progesterone receptor (PR) signaling pathway (AID 1346784; calls by dose curve; further: nearly all actives have a fitted effect of over 30% in size). The essentials:
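Agonist qHTS: compounds pinned onto 3,000 PR-UAS-bla HEK 293T cells per well in charcoal-stripped serum medium, 16hr at 37C, then beta-lactamase activity measured by LiveBLAzer FRET fluorescence after 2 hours at room temperature.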

Experiment [11] is described as follows: qHTS assay to identify small molecule antagonists of the progesterone receptor (PR) signaling pathway - cell viability counter screen (AID 1346798). Further: nearly all actives have a fitted effect of over 50% in size. Further: potency means the concentration at half of the fitted maximal effect. The method in brief:
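Cytotoxicity read as CellTiter-Glo luminescence (30 min, room temperature) in the same wells as the beta-lactamase readout. HEK293T PR-UAS-bla cells in charcoal-stripped 2% FBS received compound and R5020, then 16 h at 37C, 5% CO2.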

Experiment [12] can be described thus: qHTS assay to identify small molecule antagonists of the TGF-beta/Smad signaling pathway - cell viability counter screen (AID 1346824). Further: nearly all actives have a fitted effect of over 50% in size. The essentials:
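SBE-bla HEK 293T cells, incubated overnight, then compound plus 0.25 ng/mL TGF-beta1 (stock added) for 5 hr at 37 C. Viability was read in the same wells by CellTiter-Glo luminescence after 30 min at room temperature.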

Experiment [13] can be described thus: qHTS assay to identify small molecule agonists of the TGF-beta/Smad signaling pathway - cell viability counter screen (AID 1346829). Further: top concentration of the series differs between compounds; nearly all actives have a fitted effect of over 45% in size. The essentials: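 HEK 293T SBE-bla line, 5 hr compound exposure at 37 C, multiplexed CellTiter-Glo viability read by luminescence.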
Experiment [14] in a line: qHTS assay to identify small molecule agonists of the TGF-beta/Smad signaling pathway (AID 1346859; active means well fitted activation curve with a large enough effect in the signal ratio in the repeat runs, not every such curve was filed as active; the % refers to the signal ratio; further: series mostly up to about 77 µM). The essentials: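 Fluorescence (ex 405 nm; em 460 and 530 nm) was read 2 h after LiveBLAzer FRET substrate at RT. The preceding compound treatment of overnight-plated SBE-bla HEK293T cells lasted 5 h at 37 C.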
The target in experiment [15] is Thyrotropin-releasing hormone receptor (Homo sapiens) (UniProt P34981). Nature of the experiment: qHTS assay to identify small molecule antagonists of the thyrotropin-releasing hormone receptor (TRHR) signaling pathway (AID 1346877; active means well fitted inhibition curve with a large enough effect in the repeat runs, not every such curve was filed as active; further: series mostly up to about 51 µM). The method in brief:
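In this cell-based calcium flux format, HEK293 cells expressing TRHR received test compound for 5 min before the agonist TRH (1 nM final). Dye loading lasted 2 h at 37 °C.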

Experiment [16] shares this target. The experiment can be described thus: qHTS assay to identify small molecule agonists of the thyrotropin-releasing hormone receptor (TRHR) signaling pathway (AID 1346891; calls by dose curve; further: series mostly up to about 58 µM). The essentials: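 Agonist-mode intracellular calcium readout: kinetic fluorescence over 3 min at 1 s intervals after compound addition to TRHR-HEK293 cells (18 h seeded, 2 h dye-loaded at 37 C). Fifteen concentrations, triplicates.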

The nature of experiment [17]: qHTS assay to identify small molecule agonists of the estrogen receptor beta (ER-beta) signaling pathway - cell viability counter screen (AID 1259380). Further: nearly all actives have a fitted effect of over 30% in size. Further: potency means the concentration at half of the fitted maximal effect. The method in brief: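 Viability of ER-beta-UAS-bla HEK293T cells was determined by CellTiter-Glo luminescence following 16 hr treatment with test compounds at 37C.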
The target of experiment [18] is Androgen receptor (Homo sapiens) (UniProt P10275). The experiment can be described thus: qHTS assay to identify small molecule agonists of the androgen receptor (AR) signaling pathway in the presence of an antagonist (AID 1259381; calls by dose curve; further: nearly all actives have a fitted effect of over 15% in size; further: potency means the concentration at half of the fitted maximal effect). The method in brief:
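Here, 15-concentration compound series were pin-transferred onto MDA-kb2 MMTV-luciferase cells already dosed with nilutamide (3.0uM final). After 16hr at 37C, ONE-Glo was added and luminescence read 30min later at room temperature.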

Experiment [19] has as its target Progesterone receptor (Homo sapiens) (UniProt P06401). Nature of the experiment: qHTS assay to identify small molecule antagonists of the progesterone receptor (PR) signaling pathway (AID 1346795; active means well fitted inhibition curve with a large enough effect in the signal ratio in the repeat runs, not every such curve was filed as active; the % refers to the signal ratio; further: potency means the concentration at half of the fitted maximal effect). The method in brief:
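Antagonist mode with agonist R5020 at 1 nM final and 16 hr incubation at 37C. Reporter was beta-lactamase driven by UAS in HEK293T (PR-UAS-bla), 2% charcoal-stripped serum; signal from LiveBLAzer FRET substrate, 2 hr at room temperature.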

Experiment [20] is described as follows: qHTS assay to identify small molecule agonists of the progesterone receptor (PR) signaling pathway - cell viability counter screen (AID 1346799; calls by dose curve; further: nearly all actives have a fitted effect of over 45% in size; further: potency means the concentration at half of the fitted maximal effect). The method in brief: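 Cytotoxicity measured by CellTiter-Glo luminescence (30 min, RT) in the same wells as the PR beta-lactamase agonist read. Those HEK293T cells had 16 h compound treatment at 37 C in 2% charcoal-stripped FBS medium.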

Results filed as inconclusive are left out. Calls of active or inactive are those of the source. Unless noted, the call rests on the fitted dose curve; in most records, active means well fitted curve in the direction sought with a large enough effect in the repeat runs; inconclusive means weak or mixed curves; inactive means no such curve, though single readings can be large; an effect the other way counts as inactive or inconclusive.

Estrogen receptor beta (Homo sapiens), sequence (Q92731 whole entry, looked up): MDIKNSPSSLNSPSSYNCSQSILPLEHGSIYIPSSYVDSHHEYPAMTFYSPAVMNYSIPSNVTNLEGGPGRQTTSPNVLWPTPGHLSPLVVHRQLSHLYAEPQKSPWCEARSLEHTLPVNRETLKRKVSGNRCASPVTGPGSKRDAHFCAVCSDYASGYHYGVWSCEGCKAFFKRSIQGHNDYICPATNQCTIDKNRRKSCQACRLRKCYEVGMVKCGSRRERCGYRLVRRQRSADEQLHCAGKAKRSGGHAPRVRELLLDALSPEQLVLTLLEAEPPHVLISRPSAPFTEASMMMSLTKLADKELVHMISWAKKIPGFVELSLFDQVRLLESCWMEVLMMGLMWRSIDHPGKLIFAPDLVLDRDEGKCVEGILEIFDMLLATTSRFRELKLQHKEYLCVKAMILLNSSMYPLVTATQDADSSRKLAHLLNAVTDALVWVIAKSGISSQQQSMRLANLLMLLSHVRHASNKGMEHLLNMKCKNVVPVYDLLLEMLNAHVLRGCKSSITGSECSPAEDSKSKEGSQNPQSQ
Progesterone receptor (Homo sapiens), sequence (P06401 whole entry, looked up): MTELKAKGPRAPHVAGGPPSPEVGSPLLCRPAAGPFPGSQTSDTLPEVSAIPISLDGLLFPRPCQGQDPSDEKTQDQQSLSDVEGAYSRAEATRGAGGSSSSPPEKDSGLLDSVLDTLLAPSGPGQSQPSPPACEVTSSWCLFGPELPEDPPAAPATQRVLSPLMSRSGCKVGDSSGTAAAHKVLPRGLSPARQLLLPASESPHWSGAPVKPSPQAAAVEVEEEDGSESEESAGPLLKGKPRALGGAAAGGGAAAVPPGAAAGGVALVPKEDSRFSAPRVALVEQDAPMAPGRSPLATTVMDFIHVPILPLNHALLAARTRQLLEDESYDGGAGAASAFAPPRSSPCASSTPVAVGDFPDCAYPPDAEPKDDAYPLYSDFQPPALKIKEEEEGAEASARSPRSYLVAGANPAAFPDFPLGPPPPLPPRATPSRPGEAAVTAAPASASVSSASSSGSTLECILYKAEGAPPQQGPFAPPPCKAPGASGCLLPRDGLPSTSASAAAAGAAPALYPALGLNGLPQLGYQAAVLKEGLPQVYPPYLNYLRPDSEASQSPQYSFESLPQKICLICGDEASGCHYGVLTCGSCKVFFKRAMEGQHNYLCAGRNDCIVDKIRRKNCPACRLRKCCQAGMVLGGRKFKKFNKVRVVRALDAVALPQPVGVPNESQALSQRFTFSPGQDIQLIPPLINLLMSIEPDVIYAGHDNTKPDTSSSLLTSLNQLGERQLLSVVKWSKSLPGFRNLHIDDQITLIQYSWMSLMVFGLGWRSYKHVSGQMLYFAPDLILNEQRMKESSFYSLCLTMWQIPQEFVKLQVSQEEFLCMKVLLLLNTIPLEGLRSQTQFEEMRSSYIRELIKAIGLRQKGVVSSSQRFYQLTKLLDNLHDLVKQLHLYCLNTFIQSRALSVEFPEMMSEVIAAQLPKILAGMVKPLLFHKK
Thyrotropin-releasing hormone receptor (Homo sapiens), sequence (P34981 whole entry, looked up): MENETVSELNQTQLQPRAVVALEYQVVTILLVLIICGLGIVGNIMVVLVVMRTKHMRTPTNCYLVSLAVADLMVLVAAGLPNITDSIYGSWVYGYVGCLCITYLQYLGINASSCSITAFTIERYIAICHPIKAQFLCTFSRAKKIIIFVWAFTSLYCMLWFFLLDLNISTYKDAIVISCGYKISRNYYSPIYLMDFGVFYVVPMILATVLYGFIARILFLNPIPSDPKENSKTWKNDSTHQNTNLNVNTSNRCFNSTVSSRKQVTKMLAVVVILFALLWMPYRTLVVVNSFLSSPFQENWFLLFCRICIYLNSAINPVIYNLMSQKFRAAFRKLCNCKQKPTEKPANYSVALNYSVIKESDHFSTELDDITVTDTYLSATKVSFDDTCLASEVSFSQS
Thyrotropin receptor (Homo sapiens), sequence (P16473 whole entry, looked up): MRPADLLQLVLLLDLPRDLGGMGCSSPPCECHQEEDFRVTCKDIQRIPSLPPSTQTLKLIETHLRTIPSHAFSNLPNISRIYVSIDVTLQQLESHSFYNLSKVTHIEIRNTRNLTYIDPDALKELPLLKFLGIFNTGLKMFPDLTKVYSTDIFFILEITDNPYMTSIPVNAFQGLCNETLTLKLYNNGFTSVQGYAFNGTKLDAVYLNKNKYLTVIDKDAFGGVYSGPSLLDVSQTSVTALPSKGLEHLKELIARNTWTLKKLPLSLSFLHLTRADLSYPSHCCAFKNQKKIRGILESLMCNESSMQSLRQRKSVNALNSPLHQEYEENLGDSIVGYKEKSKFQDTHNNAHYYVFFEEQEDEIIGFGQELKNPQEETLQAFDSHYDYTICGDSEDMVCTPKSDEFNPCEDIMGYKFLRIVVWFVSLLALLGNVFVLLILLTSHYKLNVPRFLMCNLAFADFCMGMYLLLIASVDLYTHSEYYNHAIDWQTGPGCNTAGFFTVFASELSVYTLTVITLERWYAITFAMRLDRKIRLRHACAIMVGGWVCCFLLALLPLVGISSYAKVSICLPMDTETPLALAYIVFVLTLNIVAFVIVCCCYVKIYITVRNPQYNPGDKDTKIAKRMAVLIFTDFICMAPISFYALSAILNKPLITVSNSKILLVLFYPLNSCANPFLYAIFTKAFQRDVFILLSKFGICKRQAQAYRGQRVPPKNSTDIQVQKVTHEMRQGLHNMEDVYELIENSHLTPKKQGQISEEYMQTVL
Androgen receptor (Homo sapiens), sequence (P10275 whole entry, looked up): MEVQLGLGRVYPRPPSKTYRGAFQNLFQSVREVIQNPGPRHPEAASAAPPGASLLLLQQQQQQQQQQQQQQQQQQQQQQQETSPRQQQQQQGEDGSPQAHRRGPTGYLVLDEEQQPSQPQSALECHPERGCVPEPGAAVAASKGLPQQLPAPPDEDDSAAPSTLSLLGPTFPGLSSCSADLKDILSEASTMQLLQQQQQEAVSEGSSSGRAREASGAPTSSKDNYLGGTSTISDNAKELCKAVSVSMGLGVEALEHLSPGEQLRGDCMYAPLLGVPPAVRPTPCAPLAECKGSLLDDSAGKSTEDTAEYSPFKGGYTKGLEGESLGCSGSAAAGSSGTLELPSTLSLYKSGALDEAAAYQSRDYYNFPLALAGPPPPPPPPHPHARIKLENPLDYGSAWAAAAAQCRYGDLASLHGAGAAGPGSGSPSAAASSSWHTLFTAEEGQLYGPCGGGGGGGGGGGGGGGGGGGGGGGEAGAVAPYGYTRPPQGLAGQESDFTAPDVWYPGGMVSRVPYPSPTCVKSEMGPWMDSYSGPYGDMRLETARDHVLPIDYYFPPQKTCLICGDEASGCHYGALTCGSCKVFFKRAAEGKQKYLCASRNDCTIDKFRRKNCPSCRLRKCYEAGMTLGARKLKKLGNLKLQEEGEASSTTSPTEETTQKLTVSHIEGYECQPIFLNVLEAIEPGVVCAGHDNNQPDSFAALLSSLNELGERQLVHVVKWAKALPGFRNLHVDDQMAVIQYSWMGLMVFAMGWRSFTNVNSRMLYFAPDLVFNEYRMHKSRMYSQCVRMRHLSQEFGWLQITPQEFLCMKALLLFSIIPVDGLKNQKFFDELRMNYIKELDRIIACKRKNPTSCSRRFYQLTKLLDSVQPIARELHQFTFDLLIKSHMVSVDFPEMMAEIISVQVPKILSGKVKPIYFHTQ

Consider `CCOC(=O)c1ccccc1C`, for which the Potency result in experiment [1], in [2], in experiment [3], in [4], in experiment [5] and in experiment [6] was “inactive” throughout. Further, the Potency result in experiment [8], in experiment [9], in [10] and in experiment [16] was “inactive” throughout. Also, the compound was classed as inactive in experiment [7], in experiment [12], in [13], in experiment [14] and in experiment [15]. Moreover, in [11], the Potency is 15.4 µM (active).

As for `CCOC(=O)CC(=O)C(=O)OCC`, the Potency result in experiment [1], in [2], in experiment [6] and in [16] was “inactive” throughout. Moreover, the Potency was 48.6 µM (active) in experiment [3], 8.63 µM (active) in experiment [17], 1.54 µM (active) in experiment [18] and 15.4 µM (active) in experiment [11]. Moreover, the compound was classed as inactive in experiment [7], in [12], in experiment [13], in experiment [14] and in experiment [15].

`CCCCN(CCCC)CCCOC(=O)c1ccc(N)cc1`: the Potency result in experiment [1], in experiment [2], in experiment [3], in experiment [4], in [5] and in experiment [11] was “inactive” each time. Besides, the Potency result in experiment [16] was “inactive”. Moreover, the compound was classed as inactive in [7], in [12], in experiment [13], in experiment [14] and in [15].

Take `C=CC(C)=CCC=C(C)C`: the Potency result in experiment [1], in experiment [2], in [3], in experiment [4], in [17] and in experiment [5] was “inactive” each time. The Potency entry in [9], in experiment [10], in [19], in experiment [11] and in experiment [20] was “inactive” throughout. In addition, the compound was classed as inactive in [12], in experiment [13] and in experiment [14].

`CCCCCCCCCCCC[N+](C)(C)CC(=O)[O-]`: the Potency result in [1], in [2], in experiment [3], in experiment [4], in experiment [6] and in experiment [8] was “inactive” in each case. For the same compound, the Potency result in experiment [9], in experiment [10], in experiment [19] and in experiment [16] was “inactive” in each case. The Potency in experiment [17] is 24.3 µM (active); in experiment [20], 21.7 µM (active). Besides, the compound was called inactive in experiment [12], in experiment [13], in experiment [14] and in experiment [15].

Consider `O=C(CCC1CCN(Cc2ccccc2)CC1)c1ccc2c(c1)NCCCC2`, for which the Potency is 10.6 µM (active) in experiment [1] and 29.8 µM (active) in [4]. In addition, the Potency entry in experiment [2], in experiment [3], in [18], in [5], in [6] and in experiment [10] was “inactive” each time. Besides, the Potency entry in experiment [19], in experiment [11] and in experiment [16] was “inactive” in each case. For the same compound, the compound was classed as inactive in experiment [12], in experiment [13], in experiment [14] and in [15].

On to `NC(=O)N(O)[C@@H]1COc2cc(OCc3ccccc3)ccc21`, for which the Potency entry in experiment [1], in experiment [2], in experiment [4], in experiment [17], in experiment [5] and in experiment [6] was “inactive” each time. Moreover, the Potency result in [8] and in experiment [9] was “inactive” in each case. In addition, the Potency in experiment [19] was 13.7 µM (active). Also, the call in experiment [12], in experiment [13] and in experiment [14] was inactive.

Turning to `CCOC(=O)OCC`, the Potency entry in experiment [1], in [2], in [3], in [4], in experiment [5] and in experiment [6] was “inactive” each time. For the same compound, the Potency result in experiment [9], in experiment [10], in [19], in experiment [11] and in experiment [20] was “inactive” throughout. Also, the call in experiment [7], in experiment [12], in experiment [13], in experiment [14] and in [15] was inactive.
